BAZ2B inh = BAZ2B (human) inhibition | AlphaScreen BAZ2B-H3K14Ac peptide displacement | Potency, µM (top dose mostly 114 µM), most hits filed as inhibitors | 360,000 tested, 4.4% active | AID 504333; note: nearly all actives have a fitted effect of over 60% in size
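Compounds, titrated to a top concentration of 110 uM, were incubated 30 min at room temperature with preformed BAZ2B/acetyl-K14 H3 peptide complex (50 nM each). Proximity signal was measured by AlphaScreen after 20 min with beads.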
VDR inh = inhibitors of human vitamin D receptor. P11473. VDR-SRC2-3 peptide fluorescence polarization, 2 h. Potency, µM, usual class: inhibitors. 400,000 tested, 0.93% active. AID 504847
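Measured by FP: displacement of SRC2-3 coactivator peptide from VDR by library compounds, following a two-hour ambient incubation.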
HP1b binding inh = blocks HP1-beta chromodomain binding to methylated histone tails; 390,000 tested, 0.56% active; AID 540317; AlphaScreen HP1-beta / biotin-H3K9me3 peptide binding; Potency, µM (top dose mostly 114 µM), actives largely listed as inhibitors; P83916; note: nearly all actives have a fitted effect of over 70% in size
Target sequence (P83916 whole entry, looked up): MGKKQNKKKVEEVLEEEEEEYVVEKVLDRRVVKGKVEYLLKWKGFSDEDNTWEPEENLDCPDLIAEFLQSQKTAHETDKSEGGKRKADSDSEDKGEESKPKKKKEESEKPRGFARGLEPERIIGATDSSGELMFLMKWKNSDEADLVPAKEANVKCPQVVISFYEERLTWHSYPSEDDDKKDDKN
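HP1-beta protein (50 nM final) preincubated 30 min at room temperature with biotinylated H3(1-18)K9me3 peptide (50 nM) in PBS pH 7.4, 0.01% Tween-20, then compound added for 30 min. AlphaScreen streptavidin donor/nickel chelate acceptor beads (10 ug/mL final), 30 min dark, luminescence read.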
G9a block = blocks human histone lysine methyltransferase G9a; G9a H3K9 monomethylation, AlphaScreen, 2 h; Potency, µM (top dose mostly 102 µM), actives largely listed as inhibitors; AID 504332; 350,000 tested, 8.8% active; Q96KQ7; note: nearly all actives have a fitted effect of over 75% in size
Target sequence (Q96KQ7 913-1193 limits assumed): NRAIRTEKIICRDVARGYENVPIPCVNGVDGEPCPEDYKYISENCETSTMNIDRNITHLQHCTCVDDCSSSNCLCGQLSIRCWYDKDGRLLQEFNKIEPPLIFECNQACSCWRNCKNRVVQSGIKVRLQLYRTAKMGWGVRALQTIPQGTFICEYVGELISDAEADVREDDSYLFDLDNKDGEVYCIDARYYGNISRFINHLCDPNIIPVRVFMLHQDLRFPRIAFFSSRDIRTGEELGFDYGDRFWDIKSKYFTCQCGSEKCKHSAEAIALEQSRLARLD
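Signal arises when biotinylated H3K9 peptide, once monomethylated, bridges streptavidin donor and antibody-captured acceptor beads. Enzyme at 20 nM was preincubated 15 min with test compounds; peptide 500 nM and SAM 20 uM then reacted for 2 h.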
JMJD2A Tudor = blocks the human JMJD2A Tudor domain; O75164; AlphaScreen JMJD2A-Tudor / H3K4me3 peptide binding; Potency, µM (highest dose often 114 µM), actives largely listed as inhibitors; 390,000 tested, 4.4% active; AID 504339; note: nearly all actives have a fitted effect of over 50% in size
PLK1 PBD block = inhibitors of human PLK1 polo-box domain binding; 360,000 tested, 2.8% active; Plk1 PBD binding of FITC phosphopeptide, fluorescence polarization; Potency, µM, actives largely listed as inhibitors; P53350; note: series mostly up to about 57 µM; nearly all actives have a fitted effect of over 65% in size
Hits are given with their value; . = inactive; ? = inconclusive; / = no result given; [ ] = another dose, or the depositor's remark. An excerpt weighted towards active compounds, which were near 11% of everything screened. Calls come from the whole dose curve; as a rule, active = well fitted curve in the direction sought with a large enough effect; inconclusive = small, poorly fitted or top-dose-only effect, or another doubt; inactive = no such curve, though single readings can be large; an effect the other way counts as inactive or inconclusive.

SMILES | BAZ2B inh | VDR inh | HP1b binding inh | G9a block | JMJD2A Tudor | PLK1 PBD block
CCC(C)NC(=S)N1CCN(Cc2ccc3c(c2)OCO3)CC1 (stereo not given) | 50µM | . | . | 25µM | .[11.4 µM] | ?
CC1CCC2(CC1)NC(=O)N(NC(=O)CCc1c[nH]c3ccccc13)C2=O (stereo not given) | . | . | . | ? | . | .
Cn1c(=O)c2[nH]c(NN=Cc3cccc(Br)c3)nc2n(C)c1=O | / | . | . | / | . | .
COCC(C)n1c(SCC(=O)c2cc(C)n(C)c2C)nc2ccccc2c1=O (stereo not given) | 50µM | . | . | 40µM | ? | .
CC(=O)c1cc(-c2ccccc2)n(CC(=O)NC2CCCCCC2)c1C | . | . | . | . | . | /
CC1CCN(S(=O)(=O)c2ccc3ncn(CC(=O)Nc4ccccc4C(F)(F)F)c(=O)c3c2)CC1 | . | . | . | . | . | /
Cc1cccc(-c2nc(CN3CCN(Cc4cccc(F)c4)CC3)c(C)o2)c1 | . | . | . | ? | ? | .
COc1cccc(CNc2nc(NC(C)C)nc3ccsc23)c1 | / | / | / | / | / | .
O=C(COC(=O)c1ccccc1)c1ccc(Br)cc1 | . | . | . | . | . | .
Cc1cc(C)cc(NC(=O)CSCc2nc3c(nnn3Cc3ccc(F)cc3)c(=O)[nH]2)c1 | / | . | . | / | . | .
COc1ccc(CN2c3cc(S(=O)(=O)N4CCOCC4)ccc3N3CCCC32)cc1 (stereo not given) | . | . | . | .[12.7 µM] | . | .
CCn1c(=O)c([N+](=O)[O-])c(NCC2CCCO2)c2ccccc21 (stereo not given) | . | . | . | . | . | .
Cc1ccc(-c2nc(CS(=O)CC(=O)NC3CCC(C)CC3)c(C)o2)cc1 (stereo not given) | . | ? | . | 50µM | . | ?
O=C(O)CC1=C(O)C(=O)N(c2ccccc2)C1c1ccccc1 (stereo not given) | . | . | . | 12.6µM | . | .
COc1ccc(/C(O)=C2/C(=O)C(=O)N(c3ccccn3)C2c2ccc(OC)cc2)cc1 (stereo not given) | . | . | . | ? | . | .
Cc1cc(C)c2cc(C(=O)Nc3ccc(C)c(F)c3)[nH]c2c1 | . | . | . | 44.7µM | . | .
Cc1sc(-c2cccnc2)nc1OC(=O)C1CC1 | . | . | . | 20µM | . | ?
O=c1[nH]c(-c2ccccc2)c(-c2ccccc2)nc1[N+](=O)[O-] | . | . | . | 50µM | . | .
Cn1nnnc1SCCNCc1cccc2ccccc12 | . | . | . | 50µM | . | .
CCC(C)NC(=O)C1(NC(=O)Nc2ccccc2)CCCCC1 (stereo not given) | . | ? | ? | . | 17.8µM | 10.6µM
COc1cccc(CSc2nc3cc(OC)c(OC)cc3c3nc(CCn4nc(C)cc4C)nn23)c1 | / | . | . | . | . | /
COc1ccc(/C=N/c2oc(C)c(C)c2C#N)c(OC)c1 | . | . | . | 50.1µM | . | .
Cc1oc(-c2ccc(Cl)cc2)nc1CS(=O)CC(=O)NC1CC1 (stereo not given) | . | . | . | . | . | .
NC(=S)NN=C(c1ccc(Br)cc1)C1CC1 | / | . | ? | / | 0.794µM | .
CCc1ccccc1NC(=O)c1sc2nc(C)cc(C)c2c1N | . | ? | . | . | ? | 23.8µM
SMILES | BAZ2B inh | VDR inh | HP1b binding inh | G9a block | JMJD2A Tudor | PLK1 PBD block
Cc1ccc(S(=O)(=O)Nc2ccncc2)c(C)c1 | . | . | . | . | 89.1µM | .
Nc1ccc(C(=O)NN2C(=O)[C@H](Cl)C2c2ccc(Cl)cc2)cc1 (stereo not given in full) | / | . | . | / | . | .
COc1ccc(NC(=O)CSC2=C(C#N)C(c3ccco3)C(C(=O)Nc3nc4ccccc4s3)=C(C)N2)cc1 (stereo not given) | / | . | . | / | . | .
O=C1COc2cc(S(=O)(=O)NCc3ccco3)c(Cl)cc2N1 | 50.1µM | . | . | ? | . | /
Cn1c(=O)c2cc(S(=O)(=O)NC(Cc3ccccc3)C(=O)NCc3ccco3)ccc2n(C)c1=O (stereo not given) | . | . | . | 63µM | . | .
O=C(N/N=C/c1cc(Br)ccc1O)C(c1ccncc1)N1CCOCC1 (stereo not given) | 50µM | . | . | . | 79µM | .
O=C1/C(=C\c2ccco2)CCC/C1=C\c1ccco1 | 45µM | ? | 45µM | ? | 45µM | .
COc1ccc(CCN(Cc2cccs2)S(=O)(=O)c2ccc(S(=O)(=O)N(C)C3CCCCC3)cc2)cc1OC | . | . | . | . | . | .
Cc1ccc(-c2nn(CC(=O)NCC3CCCO3)c(=O)c3ccccc23)cc1 (stereo not given) | . | . | . | ? | . | .
CC1Cc2cc(/C(O)=C3/C(=O)C(=O)N(CCN4CCOCC4)C3c3cccc(Cl)c3)ccc2O1 (stereo not given) | . | . | . | .[12.7 µM] | . | .
COc1ccccc1CNC(=O)c1ccc2ccccc2n1 | 79µM | . | . | . | . | .
O=c1[nH]cnc(CN2CCCCC2)c1O | / | . | . | / | 50µM | .
O=C1NC(=S)SC1=Cc1ccc(F)cc1 | / | . | . | / | . | .
COc1ccc(C(=O)NCCn2cc(SCC(=O)NCc3ccco3)c3ccccc32)cc1 | . | . | . | .[2.33 µM] | ? | 3µM
NC(=O)C1CCN(C(=O)COc2ccc3ccccc3c2Br)CC1 | . | ? | . | / | . | .
COC(=O)c1ccccc1NC(=O)c1noc2c1CCCC2 | . | . | . | .[12.7 µM] | . | .
Cc1ccc(S(=O)(=O)Cc2ccc(C(=O)N3CCN(Cc4ccccc4)CC3)o2)cc1 | 50µM | / | / | 45µM | / | /
O=C(CCn1cnnn1)N1CCCC(Nc2ccc(F)cc2)C1 (stereo not given) | . | . | . | . | . | .
CC1(C)CC(=O)C=C(OC(=O)c2ccc(Cl)cc2)C1 | . | . | . | .[12.7 µM] | . | 12µM
COc1cccc(/C(O)=C2/C(=O)C(=O)N(Cc3ccco3)C2c2ccncc2)c1 (stereo not given) | ? | . | . | 28µM | ? | .
CC(=O)NNC(=S)Nc1cccc(F)c1 | . | . | . | 13µM | . | .
CCOc1ccc(NC(=O)CCN2CCN(C)CC2)cc1 | . | . | . | . | . | .
Cn1c2cc([N+](=O)[O-])sc2c2cnn(Cc3ccccc3F)c(=O)c21 | . | / | / | .[12.7 µM] | / | /
CCN1C(=S)SC(=O)C1=C1C=C(C)N(Cc2ccco2)C(C)=C1 | ? | . | . | ? | . | .
c1ccc2c(CCc3ccncc3)cccc2c1 | / | . | . | / | . | .
SMILES | BAZ2B inh | VDR inh | HP1b binding inh | G9a block | JMJD2A Tudor | PLK1 PBD block
C[C@@H](Cc1ccccc1)Nc1ncnc2c1ncn2[C@@H]1O[C@H](CO)[C@@H](O)[C@H]1O | / | . | / | . | / | /
CC[C@H]1[C@@H]2C=C[C@@H]3[C@H]4C/C=C\C(=O)NCCC[C@@H]5NC(=O)C(=C5O)C(=O)CC[C@@H]4C[C@@H]3[C@H]2C[C@H]1C | / | 39.8µM | / | . | / | /
CCN(CC)C(=O)C1CCN(Cc2ccc(OCc3ccccc3)cc2)CC1 | ? | . | ? | 10µM | 22µM | .
O=C(NC(c1ccccc1)c1ccccc1)c1ccc(Br)o1 | . | . | . | . | . | .
CCOc1ccc(-n2c(C)nc(O)c2N=Nc2ccccc2)cc1 | ? | . | . | 1.4µM | ? | .
Cc1cc(NC(=O)C2CC2)ncc1NC(=O)c1ccccn1 | 79µM | . | . | ? | . | 27µM
Cc1ccc(-c2nc(CS(=O)CC(=O)NCc3ccc(Cl)cc3)c(C)o2)cc1 (stereo not given) | . | . | . | ? | . | .
